From PubChem BioAssay AID504430 (National Center for Advancing Translational Sciences (NCATS), 2011)
Some of the results follow. Calls of active or inactive are those of the source.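 Rule for the calls: active = compounds that block the splicing kinase Clk1 enough to give a fitted half-inhibition concentration; inactive = the rest.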

The compounds below were run against Dual specificity protein kinase CLK1 (Homo sapiens) (UniProt P49759) (assay: Kinase Inhibition Study on Inhibitors of CDC-like Kinase 1 (Reaction Biology data)). Details: recombinant Clk1 kinase assay, 10 uM ATP.
Source text: NIH Molecular Libraries Probe Production Centers Network [MLPCN] NIH Chemical Genomics Center [NCGC] MLPCN Grant: 1R03MH084827-01 Assay Submitter (PI): Tom Misteli NCGC Assay Overview: Alternative splicing of pre-mRNAs plays a major role in the regulation of eukaryotic gene expression. Alternative splicing is now thought to be one of the primary reasons for the complexity of higher organisms leading to an average of three protein isoforms per gene. Aberrant splicing can lead to a number of diseases and is known to play a role in rare genetic diseases such as progeria syndrome. Hutchinson-Gilford Progeria Syndrome (HGPS) is a pediatric premature aging disease caused by a spontaneous mutation in the lamin A/C (LMNA) gene due to a single point mutation in the lamin A gene effecting 1 in 4 million people. To identify both specific splicing modulators of the lamin A gene as well as general splicing modulators, a cell-based HTS assay was developed using a minigene reporter system (AIDs, 1459 & 1487). […] This AID summarizes the characterization of lead compounds in Clk1.
All kinase reactions were performed using 10 uM ATP in the assay. 100% activity was taken from kinase reactions with DMSO alone (the vehicle used for compound stock solutions).

Dual specificity protein kinase CLK1 (Homo sapiens), sequence (P49759 whole entry, looked up, canonical isoform): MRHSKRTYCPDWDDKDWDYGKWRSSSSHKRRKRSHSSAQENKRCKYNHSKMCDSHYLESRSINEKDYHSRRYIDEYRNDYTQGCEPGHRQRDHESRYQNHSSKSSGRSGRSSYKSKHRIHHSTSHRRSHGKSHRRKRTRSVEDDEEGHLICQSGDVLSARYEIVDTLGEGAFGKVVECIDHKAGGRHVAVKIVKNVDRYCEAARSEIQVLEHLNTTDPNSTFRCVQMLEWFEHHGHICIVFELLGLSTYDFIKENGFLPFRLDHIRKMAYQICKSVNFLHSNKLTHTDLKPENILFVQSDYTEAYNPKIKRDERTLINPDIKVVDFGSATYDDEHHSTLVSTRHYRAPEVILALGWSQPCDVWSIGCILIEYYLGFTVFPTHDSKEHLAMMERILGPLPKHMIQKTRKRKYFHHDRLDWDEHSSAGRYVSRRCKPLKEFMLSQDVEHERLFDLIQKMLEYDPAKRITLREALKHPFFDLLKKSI

Potency, active:
CC(Nc1ncnc2ccc(-c3ccc4c(c3)OCO4)cc12)c1ccco1 (stereo not drawn) 5.75 µM
c1nc(N2CCOCC2)c2cc(-c3ccc4c(c3)OCO4)ccc2n1 1.11 µM
CN(Cc1cncn1C)c1ncnc2ccc(-c3ccc4c(c3)OCO4)cc12 2.8 µM
